Values joined by “and” are separate entries in the source; they are usually repeats but may differ in a detail not shown here. Equal entries are not always repeated. About 4,000 (1%) of roughly 390,000 compounds were called active. Inconclusive results (about 7%) are left out. The call rests on the fitted dose curve; in most records, active means well fitted inhibition curve with a large enough effect; inconclusive means small, poorly fitted or top-dose-only effect, or another doubt; inactive means no such curve, though single readings can be large or run the other way. The list comes from a sample in which actives are over-represented; it also holds similar structures and randomly drawn compounds. Where a call stands in place of a potency, no number is given. A structure can be active in one record and inactive in another.
molecular target: DNA polymerase iota (Homo sapiens) (UniProt Q9UNA4); experiment: qHTS for Inhibitors of Polymerase Iota; conditions: Pol iota fluorescent replication assay, 10 min; series mostly up to 115 µM
Sequence (Q9UNA4 whole entry, looked up): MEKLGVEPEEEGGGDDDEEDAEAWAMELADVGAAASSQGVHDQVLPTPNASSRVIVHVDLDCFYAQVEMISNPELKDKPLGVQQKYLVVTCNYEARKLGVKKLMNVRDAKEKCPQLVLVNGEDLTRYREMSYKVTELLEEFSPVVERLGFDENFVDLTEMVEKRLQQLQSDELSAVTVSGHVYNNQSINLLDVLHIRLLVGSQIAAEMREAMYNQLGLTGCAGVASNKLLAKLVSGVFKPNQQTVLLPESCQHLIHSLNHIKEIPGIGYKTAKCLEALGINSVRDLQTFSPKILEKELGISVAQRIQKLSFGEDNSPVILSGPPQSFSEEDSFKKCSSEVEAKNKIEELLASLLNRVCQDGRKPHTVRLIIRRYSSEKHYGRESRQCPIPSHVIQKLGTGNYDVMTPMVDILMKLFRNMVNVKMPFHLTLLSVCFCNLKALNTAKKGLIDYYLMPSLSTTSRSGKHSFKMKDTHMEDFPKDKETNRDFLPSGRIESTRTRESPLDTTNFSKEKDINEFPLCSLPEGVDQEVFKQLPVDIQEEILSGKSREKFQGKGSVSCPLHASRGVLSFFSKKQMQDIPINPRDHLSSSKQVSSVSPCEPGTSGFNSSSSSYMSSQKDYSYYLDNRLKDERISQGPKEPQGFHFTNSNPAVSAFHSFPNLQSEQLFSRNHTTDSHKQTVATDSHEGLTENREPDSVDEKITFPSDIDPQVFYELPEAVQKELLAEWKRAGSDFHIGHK
Method in brief: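 Pol iota at 10 nM preincubated 15 min with compounds at room temperature; reaction started with fluorescent substrate, 50 nM final. Fluorescence read kinetically at 0 and 10 min; buffer-only wells as negative control.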
Potency means the concentration at half of the fitted maximal effect.

| SMILES | Potency |
| --- | --- |
| CC1CCCN(C(=O)c2cc(-c3ccco3)nc3ccccc23)C1 (stereo not given) | 28.2 µM (active) |
| COc1ccc(-c2cc(-c3ccccc3)nc3c2COc2ccc(Cl)cc2-3)cc1 | inactive |
| CCc1nnc(SCc2nc(-c3cccc(C)c3)oc2C)c2cc3sc(C)cc3n12 | inactive |
| COc1ccc(C(=O)Nc2cccc(C(=O)OCc3cc(=O)n4c5c(sc4n3)CCCC5)c2)cc1 | inactive |
| O=C(O)C1CCN(C(=O)OCc2ccccc2)CC1 | inactive |
| CCC(=O)N1CCc2cc(Br)cc(S(=O)(=O)CCC(=O)N3CCN(c4ccc(F)cc4)CC3)c21 | inactive |
| CC(C)CNC(=O)COC(=O)/C=C/c1ccco1 | inactive |
| O=C(CNC(=O)c1ccc2ccccc2c1)Nc1ncccc1O | inactive |
| O=C(Cc1ccccn1)c1ccc(O)cc1O | inactive |
| Cc1ccc(NC(=O)COc2ccc(/C=N\NC(=O)c3cccnc3)cc2)cc1C | 22.4 µM (active) |
| CN(Cc1ccccc1)c1ccc(-c2nc(-c3ccccc3)no2)cc1[N+](=O)[O-] | inactive |
| Cc1cc(OC(C)C(=O)Nc2sc3c(c2C(N)=O)CCCC3)ccc1Cl (stereo not given) | inactive |
| Cc1cccc(NC(=O)CSc2nc3c(oc4ccccc43)c(=O)n2-c2ccc(F)cc2)c1 | inactive |
| COc1cc(-c2n[nH]c(=S)n2Cc2ccccc2)cc(OC)c1OC | inactive |
| COc1ccc(Cn2c(=O)n(-c3ccccc3C)c(=O)c3c4c(sc32)CN(C(C)=O)CC4)cc1 | inactive |
| CC1(C)C=Cc2c(ccc(C(=O)/C=C/c3ccccc3)c2O)O1 | inactive |
| Cn1c(N)c(C(=O)COC(=O)c2ccccc2NCc2ccco2)c(=O)n(C)c1=O | inactive |
| COc1ccc(/C=C/C(=O)c2cc(Br)ccc(=O)c2O)cc1 | 2.51 µM (active) |
| O=C(NCCCN1CCN(c2cccc(Cl)c2)CC1)c1nnc(Cc2ccc(F)cc2Cl)o1 | inactive |
| Cc1ccc(Cn2c(=O)n(-c3ccc(C)cc3)c(=O)c3c2c2cc(C)ccc2n3C)cc1 | inactive |
| O=C(/C=C/c1ccco1)NC(=S)Nc1ccccc1Br | 25.1 µM (active) |
| CO[C@H]1O[C@@H]2O[C@@]3(C)CC[C@@H]4[C@@H](C)CC[C@@H]([C@H]1C)[C@@]24OO3 | inactive |

| SMILES | Potency |
| --- | --- |
| COc1cccc(CNC(=O)c2n[nH]c3ccccc23)c1 | inactive |
| CC(C)(C)n1ncc2c(=O)n(Cc3ccc(Cl)cc3)cnc21 | inactive and 10 µM (active) |
| CC1(C)N=C(SCc2ccccc2Cl)c2ccccc2N1 | inactive |
| Clc1cccc[n+]1CCCC[n+]1ccccc1Cl | inactive |
| COc1ccc(/C=C/C(=O)NC(=S)N2CCCC(C(N)=O)C2)cc1 (stereo not given) | inactive |
| CCCCC(=O)Nc1nnc(S(=O)(=O)N(C)Cc2ccco2)s1 | inactive |
| CCOc1ccc(CCNC(=O)c2csc3c2CCCCC3)cc1 | inactive |
| CCN(CC)c1nc(C#N)nc(OC)n1 | inactive |
| CCOc1c(CNCc2ccc(C(=O)O)cc2)cccc1OC | inactive |
| O=C(COc1ccc(Cl)cc1)Nc1ccc(-c2nc3cc(Cl)ccc3o2)c(O)c1 | inactive |
| O=C(COC(=O)c1cc(S(=O)(=O)N2CCOCC2)ccc1Cl)NCCc1ccccc1 | inactive |
| Cc1cc(C(=O)OCC(=O)NCc2ccco2)c(C)n1-c1ccccc1 | 22.4 µM (active) |
| Cc1ccc(N=C2NC(=O)/C(=C/C=C/c3ccco3)S2)cc1C | 11.2 µM (active) |
| COc1cc(-c2noc(-c3ccc(N4CCCC4)c([N+](=O)[O-])c3)n2)cc(OC)c1OC | inactive |
| COc1ccc(NC(=O)c2ccco2)cc1NC(=O)COc1ccc(C)c(C)c1 | 70.8 µM (active) |
| O=C(CN1C(=O)c2cccc3cccc1c23)Nc1ccccc1 | inactive |
| CC(C)Nc1nnc(SCC(=O)c2c[nH]c3ccccc23)s1 | inactive |
| Cc1ccc(C)c(S(=O)(=O)c2nnn3c2nc(N2CCOCC2)c2sccc23)c1 | inactive |
| COc1ccccc1/C=C/C=N/n1c(-c2ccc(Cl)cc2Cl)n[nH]c1=S | inactive |
| CCCc1cc(=O)oc2c(C)c(OCC(=O)NCc3ccccn3)ccc12 | inactive |
| NS(=O)(=O)c1ccc(NS(=O)(=O)/C=C/c2ccccc2)cc1 | inactive |
| COc1ccc(C(CCN2CCOCC2)c2c(OC)cc(OC)c3c2OC(=O)CC3c2ccc(OC)cc2)cc1 (stereo not given) | inactive |

| SMILES | Potency |
| --- | --- |
| Cc1cc(-c2n[nH]c(=S)n2-c2ccc(C)c(C)c2)no1 | inactive |
| COC(=O)c1cnc(N2CCN(c3ccccc3OC)CC2)c2ccccc12 | inactive |
| Cc1nc(N2CCOCC2)sc1C(=O)NN | 7.08 µM (active) |
| Cc1cc(C)c2sc(NC(=O)c3ccc(S(=O)(=O)N4CCCC4)cc3)nc2c1 | inactive |
| Cc1cccc(C(=O)Nc2ccc(S(=O)(=O)N3CCCCC3c3cccnc3)cc2)c1 (stereo not given) | inactive |
| COc1ccc(Cc2nnc(NC(=O)c3cc(OC)c(OC)c(OC)c3)s2)cc1OC | inactive |
| CCOC(=O)N1CCC(N2Cc3cccc(C(=O)Nc4c(C)cccc4CC)c3C2=O)CC1 | inactive |
| CS(=O)(=O)c1ccc(C(=O)OCC(=O)NNC(=O)COc2ccc(Cl)cc2)cc1 | 79.4 µM (active) |
| Cc1ccsc1-c1cc(C(=O)O)c2c(ccc3ccccc32)n1 | inactive |
| COc1cc2nc(N3CCCN(C)CC3)nc(NC(C)C)c2cc1OC | inactive |
| CC(C)(C(=O)NO)c1ccccc1 | inactive |
| COc1cc(OC)c(/C=C/c2ccnc3ccccc23)c(OC)c1 | inactive |
| Cc1ccccc1OCC(=O)Nc1c(C(=O)Nc2ccccc2F)oc2ccccc12 | inactive |
| CC(=O)c1cc(-c2ccccc2)[nH]c1N1CCCC1 | inactive |
| COc1cccc2c1C(=O)c1c(O)c3c(c(O)c1C2=O)CC(O)(C(C)=NNC(=O)c1ccc(Cl)c(Cl)c1)CC3OC1CC(N)C(O)C(C)O1 (stereo not given) | 50.1 µM (active) |
| O=C(Nc1cc(Cl)cc(Cl)c1)c1ccc2c(c1)N(Cc1cccc(Cl)c1)C(=O)c1ccccc1S2=O (stereo not given) | inactive |
| COc1ccc(-c2[nH]c3c(c2-c2c(-n4cccc4)n(C)c(=O)n(C)c2=O)c(=O)n(C)c(=O)n3C)cc1 | inactive |
| O=S(=O)(NCc1ccco1)c1cnc(Cl)c(Cl)c1 | inactive |
| Cc1ccccc1-c1nnc(SCC(=O)NCc2ccc3c(c2)OCO3)n1C | inactive |
| CC(=O)c1ccc(NC(=O)c2nc3nc(C)cc(C(F)F)n3n2)cc1 | inactive |
| CCn1c(C)c(C)c2cc(C(=O)NCCc3cc(OC)ccc3OC)ccc21 | inactive |
